This is part of a sample that, as a whole, favours compounds with a hit. Of some 83,000 tested, about 20% had one in any assay.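 A percent growth of 40 corresponds to 60% growth inhibition; 0 means no net growth; -100 means all cells died. Active threshold: below 10.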 The source made the active and inactive calls.
Each molecule was assayed on A549/ATCC NSCLC (assay: NCI-60 one-dose screen, 48 h (100 = growth as untreated, 0 = no growth, -100 = all killed)). Conditions: 10 µM unless noted.
Procedure: Growth inhibition of the A549/ATCC human Non-Small Cell Lung tumor cell line is measured as a screen for anti-cancer activity. Cells are grown in 96 well plates and exposed to the test compound for 48 hours. Compounds are tested at a single concentration, which is 10^-5 M for most compounds. The reported endpoint is percent growth (GI% or GIPRCNT), where numbers from 0 - 100% represent growth inhibition, and numbers from -100% - 0 represent cell death. For example, a value of 40 represents 60% growth inhibition. A value of 0 means no net growth occurred over the course of the experiment. A value of -40 indicates 40% of cells at the beginning of the experiment died by the end of the experiment. A value of -100 means all cells are dead at the end of the experiment.
NCI-60 Human Tumor Cell Lines Screen was performed using the standard one-dose NCI protocol, which is described in more detail at https://dtp.cancer.gov/discovery_development/nci-60/default.htm.
Compounds with GIPRCNT values below 10 were considered active. Activity score was based on GIPRCNT using the following formula: […]
Score is 0 for GIPRCNT values of 100 or above, 50 for GIPRCNT values of 0, and 100 for GIPRCNT values of -100.
With `COc1ccc(/C=C/C(=O)c2ccc(NC(=O)CSc3nc4c([nH]3)c(=O)n(C)c(=O)n4C)cc2)cc1OC` the growth was 87.7% (inactive). With `Cc1ccc(C(=O)c2ccc(CC(=O)NN3C(=O)c4ccccc4C3=O)n2C)cc1` the growth was 101% (inactive). `O=C(/C=C/C12c3ccccc3C(c3ccccc31)C1C(=O)NC(=O)C12)c1ccc(Br)cc1` (stereo not given) was tested, and the growth was 50.2% (inactive). For `COc1ccc(-c2nc(/C=C3\C(=O)N(C)c4ccccc43)c3ccccn23)cc1`, the growth was 88.7% (inactive). With `COC(=O)CC[C@@H]1O[C@@H](c2ccc(F)cc2)[C@@H](O)[C@H]1O` the growth was 112% (inactive). With `CCOc1cccc(/C=N/NC(=O)c2cccc(Nc3ccnc(C(F)(F)F)c3)c2)c1O` the growth was 38% (inactive). In the case of `CCO/C=N/C1=C(C#N)C(c2ccc(F)cc2)c2sc3c(F)cccc3c2O1` (stereo not given), the growth is reported as 40.6% (inactive). With `CN(C)c1ccc(/C=C(\C#N)c2cc3ccccc3[nH]2)cc1` the growth was 41.4% (inactive). For `O=C(Nc1ccccc1[N+](=O)[O-])c1ccc(Cl)c(Cl)c1`, the growth was 104% (inactive). For `COc1ccc(C(=O)/C=C/c2ccc(N3CCCCC3)cc2)cc1OC`, the growth was 90% (inactive). For `N#CC1CCc2c(c(-c3ccc4nc(N)sc4c3)nc3ccc4[nH]ncc4c23)C1` (stereo not given), the growth was 46% (inactive). With `C=CCN1C(=O)c2cccc3c(N4CCOCC4)ccc(c23)C1=O` the growth was 3.05% (active). With `N#Cc1ccc(O)c(C2=NCC(Cc3ccccc3)O2)c1` (stereo not given) the growth was 35.8% (inactive). `CCN1CCN(CCNc2nccc(-c3c(-c4ccc(F)c(OC)c4)nc4sccn34)n2)S1(=O)=O` was tested, and the growth was 73.3% (inactive). For `O=C1c2ccccc2C(=O)c2c1c(C(=O)NCc1ccccc1)c1ccccn21`, the growth was 76.8% (inactive). `S=c1nc2oc(-c3ccccc3)c(-c3ccccc3)c2c(/N=C\c2ccco2)[nH]1` was tested, and the growth was 95.3% (inactive). In the case of `CN(CCC(=O)c1ccccc1)CCC(=O)c1ccccc1`, the growth is reported as 97.7% (inactive). `O=S(=O)(NCCNc1nccc(-c2c(-c3cccc(O)c3)nc3occn23)n1)c1ccc(Br)cc1` was tested, and the growth was 20.9% (inactive). With `CN1C(=O)/C(=C/c2ccc(C(=O)Nc3ncc(Cc4cccc(Cl)c4)s3)cc2)SC1=S` the growth was 56% (inactive). `Cc1cccc[n+]1C1c2ccccc2-c2ccccc21` was tested, and the growth was 78.8% (inactive). In the case of `Cn1cc(-c2csc(-c3cn(CCCN4CCOCC4)c4ccccc34)n2)c2cccnc21`, the growth is reported as 79.3% (inactive). In the case of `COC(=O)c1c2c(n3ccccc13)C(=O)c1ccccc1C2=O`, the growth is reported as -49.1% (active). With `Cc1ccc(-c2nc(/C=C3/C(=O)Nc4ccc(F)cc43)c3ccccn23)cc1` the growth was 81.8% (inactive). For `Cc1nnc(-c2ccc3c(c2)nc(/C=C/c2ccccc2)n3C2CCCCC2)o1`, the growth was 52.5% (inactive). `CCCC(CC)(C(=O)Nc1ccc2nc(C)cc(N)c2c1)C(=O)Nc1ccc2nc(C)cc(N)c2c1` was tested, and the growth was 98.3% (inactive). `CCCCCN(CCCCC)CC(O)c1cc(C)c2ccc3cc(C(C)C)ccc3c2c1` (stereo not given) was tested, and the growth was 3.86% (active). For `O=C1c2ccccc2C(=O)c2c1cc1c(c2[N+](=O)[O-])OCO1`, the growth was 49% (inactive). For `O=c1c2c3c(sc2n2c(-c4cc(-c5ccccc5)no4)nnc2n1Cc1ccccc1)CCCC3`, the growth was 49.9% (inactive). `COc1cc(OC)c(/C=C/C(=O)c2c(O)cc(OC)c(C3CCN(C)CC3)c2OC)c(OC)c1` was tested, and the growth was -60.7% (active). In the case of `N#Cc1nc(-c2ccccc2)oc1S(=O)(=O)N1CCN(c2ccc(F)cc2)CC1`, the growth is reported as 101% (inactive). For `CS(=O)(=O)c1nnc(-c2ccccc2)s1`, the growth was 87.1% (inactive). For `CSc1nc(C)c([N+](=O)[O-])c(N)n1`, the growth was 76.2% (inactive). `Cc1ccc(CNc2ccc3nc(CCC(C)C)[nH]c3c2)cc1` was tested, and the growth was 97.6% (inactive). For `O=C(NCc1cccc(CNC(=O)Nc2nc3ccccc3[nH]2)c1)Nc1nc2ccccc2[nH]1`, the growth was -42.5% (active). In the case of `Fc1ccc2[nH]cc(-c3nc(-c4c[nH]c5ccncc45)cs3)c2c1`, the growth is reported as -41.7% (active). `COc1ccc(-c2cc(-c3ccccc3)nc(N3CCN(CCNc4ccnc5cc(Cl)ccc45)CC3)n2)cc1` was tested, and the growth was -16% (active). With `C=C(C)[C@@H]1CCC[C@]2(C(=O)O)CC[C@]3(C)[C@@H](CC[C@@H]4[C@@]5(C)C/C(=C/c6ccncc6)C(=O)C(C)(C)[C@@H]5CC[C@]43C)[C@@H]12` the growth was 16.3% (inactive). `Cc1ccc(C)c(/C=C2\CN(C(=O)OC(C)(C)C)C/C(=C\c3cc(C)ccc3C)C2=O)c1` was tested, and the growth was 80.5% (inactive). In the case of `N#C/C(=C\C=C\c1ccc(-c2cc(Cl)ccc2Cl)o1)c1nc2ccccc2s1`, the growth is reported as 99.4% (inactive). In the case of `N=c1c(S(=O)(=O)c2ccccc2)cc2c(=O)n3ccccc3nc2n1CC1CCCO1` (stereo not given), the growth is reported as 111% (inactive).

From PubChem BioAssay (NCI)
